# Source: PubChem (National Center for Advancing Translational Sciences (NCATS))
# In the library only some 5.6% were active in any assay of this set; here they are far more common.
# Six1-Eya2 inh: inhibitors of human Six1/Eya2 interaction. Q15475+O00167. AlphaScreen GST-Six1/His-Eya2 binding, biochemical; active compounds read low. activity change, % (no concentration beside the values). 360,000 tested, 0.56% active. AID 651725; in the data active = activity change below about -65%; inconclusive = mostly about -30% to -63%
#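 Compounds are tested against tagged Six1 and Eya2 proteins bridged by glutathione donor and nickel acceptor beads; after a one-hour incubation at 37 °C without light, AlphaScreen emission is recorded.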
# CtBP-E1A blk: CtBP/E1A binding inhibition; activity change, % (test concentration not listed); AlphaScreen GST-E1A/His-CtBP binding, 1536-well; active compounds read low; 340,000 tested, 0.49% active; in the data active = activity change below about -65%; inconclusive = mostly about -30% to -63%
#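 AlphaScreen with 125 nM GST-E1A and 125 nM His-CtBP (5X stocks) in Tris pH 8.0, 300 mM NaCl, BSA, Tween 20, TCEP. Compounds preincubated 2 h at 37 deg C, then glutathione donor/nickel acceptor beads added for 1 h at 37 deg C in dark.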
# RORg inh: inhibitors of mouse ROR gamma transcriptional activity; P51450; Drosophila S2 Gal4-RORgamma UAS-luciferase reporter, 20 h; Potency, µM (top dose mostly 53.6 µM), without a hit: top-dose activity change, negative = inhibition, hits mostly inhibitors; 310,000 tested, 5.4% active; AID 2551; note: potency is the fitted concentration of half-maximal effect; nearly all actives have a fitted effect of over 60% in size
# Target sequence (P51450 whole entry, looked up, the tested form may be a part): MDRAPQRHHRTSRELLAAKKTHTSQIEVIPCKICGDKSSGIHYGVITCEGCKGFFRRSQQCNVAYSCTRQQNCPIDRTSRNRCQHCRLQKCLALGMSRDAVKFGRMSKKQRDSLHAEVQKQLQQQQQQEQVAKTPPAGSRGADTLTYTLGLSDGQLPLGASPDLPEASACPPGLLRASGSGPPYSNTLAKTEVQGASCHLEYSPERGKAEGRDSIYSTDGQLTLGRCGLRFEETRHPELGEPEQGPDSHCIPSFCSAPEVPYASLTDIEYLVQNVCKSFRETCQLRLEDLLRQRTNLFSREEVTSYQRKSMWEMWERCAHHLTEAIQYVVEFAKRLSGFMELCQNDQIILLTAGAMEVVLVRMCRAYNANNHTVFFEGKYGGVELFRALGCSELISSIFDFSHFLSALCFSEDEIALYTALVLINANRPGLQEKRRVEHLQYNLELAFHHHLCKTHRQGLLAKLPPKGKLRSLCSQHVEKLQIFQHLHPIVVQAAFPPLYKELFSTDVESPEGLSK
#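 A Gal4/UAS one-hybrid system in insect cells: metallothionein-promoter Gal4–ROR gamma fusion plus Photinus luciferase reporter. Copper sulfate 700 uM final, 20 hr ambient incubation, luminescent detection after 10 min with reagent.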
# PKM2 act: PKM2 (human) enzyme activation. Potency, µM (highest dose often 57.5 µM), for inactives: top-dose activation, actives largely listed as activators. 260,000 tested, 0.34% active. purified PKM2, Kinase-Glo ATP luminescence, activation; response scale: 0% is enzyme alone, no compound; note: potency is the fitted concentration of half-maximal effect; nearly all actives have a fitted effect of over 55% in size
#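 hPK-M2, >95% pure; 0.1 mM ADP / 0.5 mM PEP final; imidazole pH7.2 buffer w/ 7 mM MgCl2, 50 mM KCl; 1 h RT; Kinase-Glo lum. Intermediate enzyme activity for dual inhibitor/activator qHTS.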
# Gal4-VP16 FLuc: counter-screen for ROR gamma inhibitors: Gal4-VP16 reporter. Potency, µM (doses to about 53.6 µM), without a hit: at the highest dose activity, negative = inhibition, actives largely listed as inhibitors. AID 2546. 310,000 tested, 3.5% active. Drosophila S2 Gal4-VP16 UAS-luciferase, luminescence, 20 h;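 note: Gal4-VP16 expression switched on by copper sulfate through the metallothionein promoter; potency is the fitted concentration of half-maximal effect; nearly all actives have a fitted effect of over 50% in size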
# * hit, by the source's call; ? = inconclusive; . = not tested or not shown; [ ] = another dose, or the depositor's remark. Unless noted, calls come from the whole dose curve; as a rule, active = well fitted curve in the direction sought with a large enough effect; inconclusive = small, poorly fitted or top-dose-only effect, or another doubt; inactive = no such curve, though single readings can be large; an effect the other way counts as inactive or inconclusive. % is set by controls: 0 for no effect and ±100 for the full control effect.
SMILES,Six1-Eya2 inh,CtBP-E1A blk,RORg inh,PKM2 act,Gal4-VP16 FLuc
Cc1nn(-c2ccccc2)c(N2CCCC2)c1/C=N/NC(=S)Nc1ccccc1F,2,2,0.35µM*,-3%,0.35µM*
CCOc1ccc(CSCCNC(=S)Nc2ccccc2)cc1,-19,-6,6.3µM*,-2%,4.5µM*
C=C1CN(C(C(=O)OC)C(C)C)S(=O)(=O)c2ccc(F)cc21 (stereo not drawn),.,.,-2%,.,-6%
CN1CCN(c2cc(C(F)(F)F)nc(-c3ccccn3)n2)CC1,4,1,-23%,-3%,6%
Fc1ccc(NC(=S)NCc2cccs2)cc1,3,-10,11µM*,-2%,28µM*
COc1ccc(N(CC(=O)NCCSc2ccccn2)S(C)(=O)=O)cc1,-1,11,-1%,-4%,1%
Cc1ccc(-n2c(COc3ccccc3)n[nH]c2=S)cc1,9,2,2.5µM*,-9%,?
COc1cccc2c1C(=O)c1c(O)c3c(c(O)c1C2=O)C[C@@](O)(C(=O)CO)C[C@@H]3OC1C[C@@H](N)[C@H](O)[C@H](C)O1 (stereo partly drawn),.,.,2.5µM*,.,?
CC(=O)c1ccc(NC(=S)N2CCN(c3ccccn3)CC2)cc1,0,7,-9%,.,-3%
O=C(CNC(=O)c1ccco1)NCC(=O)OCc1ccc(Cl)cc1Cl,-1,-5,-16%,-5%,13%
O=C(NC(=S)NCc1ccccc1)c1cccs1,-12,-7,5µM*,1%,7.9µM*
COc1cc(O)c(C(CC(=O)N2CCCC(C)C2)c2ccc3c(c2)OCO3)c(OC)c1 (stereo not drawn),2,19,3.5µM*,3%,-7%
COc1ccc(OC)c2c1C(=O)c1ccccc1C2=O,?,?,6%,-6%,-4%
Fc1ccc2c(c1)C(c1ccncc1)=NNC(c1ccc(Cl)cc1)=N2,-2,-3,?,-1%,?
Clc1ccccc1-c1cc(NCc2cccnc2)ncn1,.,.,16%,.,-11%
FC(F)Oc1ccc(NC(=S)Nn2cnnc2)cc1,2,1,-25%,-12%,-14%
Cc1cc(OCCN2CCOCC2)ccc1C(C)C,3,7,0%,.,-17%
COc1ccc(Cl)cc1NC(=S)N1CCC(c2ccc(C)cc2)C1 (stereo not drawn),11,6,13µM*,2%,-17%
Cc1ccc(NC(=S)N2CCC(NC(=O)c3ccc(F)cc3)CC2)cc1,-9,1,-4%,1%,0%
COC(=O)Nc1nc(-c2ccccc2)c(C(=O)c2ccc(Cl)cc2)s1,-5,-3,0%,5%,8%
CCOc1ccc2c(c1)n([O-])c1c([n+]2=O)CCCC1,2,6,13µM*,12%,?
Cc1ccc(Nc2nc(CSc3nnc(-c4ccc(F)cc4)n3C)cs2)cc1,-13,-25,11µM*,1%,3%
Oc1cccc2c(NC(=S)Nc3ccc(OC(F)F)cc3)cccc12,-11,-20,?,-15%,11µM*
CCC(C)N(NC(C)=O)c1nc(Cl)nc(NC(C)C)n1 (stereo not drawn),0,1,11µM*,7%,?
O=C1NC(=Nc2cccc(Cl)c2)SC1Cc1cccc(Cl)c1Cl (stereo not drawn),3,5,?,-1%,?
SMILES,Six1-Eya2 inh,CtBP-E1A blk,RORg inh,PKM2 act,Gal4-VP16 FLuc
CC(=NNC(=S)N1CC2CCC(CC2)C1)c1ccccn1,-14,-14,.,.,.
Oc1ccc(Cc2ccccc2)c2cccnc12,-75*,-92*,.,.,.
CO[C@H]1COC(=O)[C@H](C)NC(=O)C/C=C\[C@@H](C)[C@@H](NS(=O)(=O)c2ccc(C)cc2)COC(=O)C/C=C\[C@@H]1C,.,.,-6%[10 µM],.,-4%[10 µM]
Cc1c(Cl)cccc1NC(=S)NCCN1CCOCC1,-2,-2,?,-3%,-10%
CCOC(=O)Cn1cc(/C=C/[N+](=O)[O-])c2ccccc21,-4,.,?,24%,13µM*
S=C(NCc1ccco1)Nc1ccc(Oc2ccc(Cl)cc2)cc1,-4,-3,2.8µM*,-2%,11µM*
CCC(C)[C@H]1CNC(=S)N1CCc1cccc2ccccc12 (stereo partly drawn),-6,-5,2.5µM*,-3%,4.5µM*
CN1CCC(N(C)C(=O)/C(C#N)=C/c2ccc(OC(F)F)cc2)CC1,2,.,3%,-4%,8%
CN(CCOc1ccc(Br)cc1)C(=O)CNC(=O)c1ccc2ccccc2c1,-4,1,0%,1%,-1%
COc1ccccc1NC(=O)c1cc2cc(Br)ccc2cc1O,3,.,?,-7%,8.9µM*
CCOC(=O)C1CCCN(C(=O)c2cc(F)ccc2C)CC1 (stereo not drawn),3,6,.,.,.
CC1CCN(S(=O)(=O)c2ccc(C(=O)Nc3nnc(C4CC4)o3)cc2)CC1,-14,-20,0.35µM*,-2%,0.32µM*
O=C(NNC(=S)NC(=O)c1cccs1)c1cccnc1,-9,-2,-20%,1%,4%
CCOc1ccccc1N1CCN(C(=O)c2cc(-c3cccnc3)nc3c(Cl)cccc23)CC1,-2,-10,4%,2%,-21%
Cc1c(-c2n[nH]c(=S)n2-c2ccc(C(F)(F)F)cc2)nnn1-c1ccccc1,1,5,5.6µM*,-8%,?
O=C(N/N=C\C=C\c1ccc2c(c1)OCO2)C1COc2cc3ccccc3cc2O1 (stereo not drawn),4,-5,7.1µM*,-3%,?
Cc1c(Br)c(O)c(Br)c(O)c1/C=N/n1c(-c2ccccc2)n[nH]c1=S,-25,?,7%,.,3%
Cc1[nH]n(C(N)=S)c(=O)c1N=Nc1ccc(Br)cc1,6,.,0.35µM*,.,2µM*
O=[N+]([O-])c1ccc(C[n+]2cccc3ccc4cccnc4c32)cc1,-90*,-89*,-44%,-13%,?
OC[C@H](O)[C@H](O)[C@@H](O)[C@@H](O)[C@@H]1SC(c2ccccc2)=NN1c1ccccc1,-4,-3,8.9µM*,0%,-25%
Cc1cccc(CSC(Nc2ccc(F)cc2)=C(C#N)C#N)c1,0,-3,?,4%,?
CSCCCN1CCCC(CO)(Cc2ccccc2F)C1 (stereo not drawn),16,.,-13%[1.91 µM],1%,-10%
COC(=O)C1=CN(c2ccc(F)cc2)C(N)=C(C#N)C1c1cccc(F)c1 (stereo not drawn),0,-5,.,.,.
C=C1C(n2cnc3c(=O)[nH]c(N)nc32)C[C@H](O)[C@H]1CO (stereo partly drawn),.,.,-30%,.,-4%
CCN=c1scc(C)n1/N=C/c1ccc(O)c(O)c1O,?,?,3.5µM*,?,?
Fc1ccc2[nH]c3c(NCc4ccccc4)ncnc3c2c1,-6,-10,?,.,5.6µM*
c1cncc(CNc2ncnc3sccc23)c1,-2,4,?,0%,-12%
CC(NC(=O)c1ccc2c(c1)OCO2)C(c1cccs1)N1CCN(c2ccccc2)CC1 (stereo not drawn),-3,4,-3%,-2%,-5%
